# Test results as given in PubChem BioAssay AID1963315 (National Center for Advancing Translational Sciences (NCATS), 2024).
# Records with an inconclusive call do not appear. Entries that show only a call come without a potency. Active and inactive are the calls of the source. Calls come from the whole dose curve.
# Biological target: Tyrosine-protein kinase ABL1 (Homo sapiens) (UniProt P00519)
# Assay: ABL1 kinase (ABL1-N-HiBiT) SDR gain of signal screen
# Conditions: Purified ABL1-N-HiBiT enzyme, Nano-Glo HiBiT luminescence, 30 min compound incubation; series mostly up to 32.9 µM
# Procedure, shortened: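 Gain-of-signal luminescence after Nano-Glo HiBiT detection (10 min, room temperature) measures compound binding to 10 nM ABL1-N-HiBiT, which had been incubated 30 min with compound at room temperature, light-protected, without ATP.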
# Sequence of Tyrosine-protein kinase ABL1 (Homo sapiens) (P00519 whole entry, looked up): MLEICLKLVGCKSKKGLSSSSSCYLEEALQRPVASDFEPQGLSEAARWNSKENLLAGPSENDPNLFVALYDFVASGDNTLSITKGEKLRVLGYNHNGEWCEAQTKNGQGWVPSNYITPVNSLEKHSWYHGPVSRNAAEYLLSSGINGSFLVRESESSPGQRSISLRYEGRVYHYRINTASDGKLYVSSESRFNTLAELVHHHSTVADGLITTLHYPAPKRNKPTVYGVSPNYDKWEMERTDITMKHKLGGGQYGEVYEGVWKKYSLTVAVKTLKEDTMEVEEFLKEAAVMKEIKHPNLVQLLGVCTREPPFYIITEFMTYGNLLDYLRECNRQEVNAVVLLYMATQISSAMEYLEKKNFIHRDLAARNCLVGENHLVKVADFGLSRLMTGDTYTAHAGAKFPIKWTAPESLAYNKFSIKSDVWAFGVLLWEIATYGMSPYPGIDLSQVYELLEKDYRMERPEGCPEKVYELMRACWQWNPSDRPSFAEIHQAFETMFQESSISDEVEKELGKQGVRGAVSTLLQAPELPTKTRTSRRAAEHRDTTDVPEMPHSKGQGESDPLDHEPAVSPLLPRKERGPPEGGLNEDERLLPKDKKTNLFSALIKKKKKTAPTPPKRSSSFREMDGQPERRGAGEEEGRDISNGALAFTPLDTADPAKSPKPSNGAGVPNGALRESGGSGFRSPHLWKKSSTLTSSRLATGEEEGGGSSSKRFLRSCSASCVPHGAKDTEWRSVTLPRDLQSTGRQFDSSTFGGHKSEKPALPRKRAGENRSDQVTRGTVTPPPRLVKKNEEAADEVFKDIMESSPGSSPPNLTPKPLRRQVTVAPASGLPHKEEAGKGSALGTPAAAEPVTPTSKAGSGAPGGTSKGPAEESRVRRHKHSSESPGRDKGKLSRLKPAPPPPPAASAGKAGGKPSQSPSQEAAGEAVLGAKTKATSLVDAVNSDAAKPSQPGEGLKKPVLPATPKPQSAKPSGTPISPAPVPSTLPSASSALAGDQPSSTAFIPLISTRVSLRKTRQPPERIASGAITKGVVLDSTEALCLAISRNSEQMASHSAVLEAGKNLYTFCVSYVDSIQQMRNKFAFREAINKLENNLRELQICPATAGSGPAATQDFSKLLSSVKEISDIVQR
row,Compound,Potency
1,CO[C@H]1/C=C/O[C@@]2(C)Oc3c(C)c(O)c4c(O)c(c(/C=N\N5CCN(C6CCCC6)CC5)c(O)c4c3C2=O)NC(=O)/C(C)=C\C=C\[C@H](C)[C@H](O)[C@@H](C)[C@@H](O)[C@@H](C)[C@H](OC(C)=O)[C@@H]1C,inactive
2,Cc1cc(F)ccc1-c1nc(NCCN=C(N)NC#N)nc2c1ccc(=O)n2-c1c(F)cccc1F,inactive
3,Cc1c(Cl)cccc1S(=O)(=O)Nc1nc(NCCc2ccccc2)nc2c1CN(Cc1ccccc1)CC2,inactive
4,O=C(NC1CCNCC1)c1[nH]ncc1NC(=O)c1c(Cl)cccc1Cl,inactive
5,Cc1cccc(C)c1-n1c(=O)c2cnc(Nc3ccc(N4CCN(C)CC4)cc3)nc2n2c3ccccc3nc12,55.5 nM (active)
6,O=C(c1cccc(Cl)c1F)N1CCN(Cc2cccc(Nc3nccs3)n2)CC1,3930 nM (active)
7,Cc1cc(F)ccc1-c1nc(NC(CO)CO)nc2c1ccc(=O)n2-c1c(F)cccc1F,inactive
8,O=c1cc(N2CCOCC2)nc2c3ccccc3ccn12,8550 nM (active)
9,Nc1ncccc1-c1nc2ccc(-c3ccccc3)nc2n1-c1ccc(C2(N)CCC2)cc1,inactive
10,Cc1sc2c(c1C)C(c1ccc(Cl)cc1)=N[C@@H](CC(=O)Nc1ccc(OCCOCCOCCOCCNc3cccc4c3C(=O)N(C3CCC(=O)NC3=O)C4=O)cc1)c1nnc(C)n1-2 (some centres not stated),inactive
11,Cc1cc(Nc2ncc3cc(-c4c(Cl)cccc4Cl)c(=O)n(C)c3n2)ccc1F,4.94 nM (active)
12,Cc1cccc(/C=N/Nc2cc(N3CCOCC3)nc(OCCc3ccccn3)n2)c1,inactive
13,Cc1cc(O)c2c(c1)C(=O)c1cc(O)cc(O)c1C2=O,inactive
14,S=C(NCc1ccc2c(c1)OCO2)N1CCN(c2ncnc3c2oc2ccccc23)CC1,inactive
15,Cn1cc(-c2cc3c(N4CCN(c5ncc([C@@](C)(N)c6ccc(F)cc6)cn5)CC4)ncnn3c2)cn1,2480 nM (active)
16,O=C(Nc1cc(C(F)(F)F)ccc1N1CCCCC1)c1ccncc1,inactive
17,C[C@@H]1CN(CC(=O)Nc2ccc3c(c2)Cc2cccc(-c4cc(=O)cc(N5CCOCC5)o4)c2S3)C[C@H](C)O1,inactive
18,NC1CCC(Nc2nc(Nc3ccc(C(=O)N4CCCCC4)cc3)c3ncn(-c4cccc(F)c4)c3n2)CC1 (configuration not stated),255 nM (active)
19,C=CC(=O)N1CCC[C@@H](n2nc(-c3cccc(C(=O)Nc4ccc(C(C)C)c(C)c4)c3)c3c(N)ncnc32)C1,4410 nM (active)
20,CCCCCCCCCCCCc1ccc(S(=O)(=O)Nc2nncs2)cc1,inactive
21,Cc1cc(-c2cc(O)ccc2Cl)cc2nnc(Nc3ccc(OCCN4CCCC4)cc3)nc12,3.69 nM (active)
22,C[C@@H](NC(=O)c1ncnc(N)c1Cl)c1ncc(C(=O)Nc2cc(C(F)(F)F)c(Cl)cn2)s1,241 nM (active)
